Assay outcomes as filed in PubChem.
FLuc counter: counter-screen for miR-21 project: firefly luciferase inhibitors or activators. P08659. purified FLuc, Km substrates, luminescence inhibition. Potency, µM (highest dose often 57.5 µM), without a hit: at the top dose activity change, negative = inhibition, hits mostly inhibitors. 360,000 compounds, 6.9% hits. AID 588342;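 also: plate controls were vehicle for no effect and reference inhibitor for full effect; nearly all actives have a fitted effect of over 55% in size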
Target sequence (P08659 whole entry, looked up): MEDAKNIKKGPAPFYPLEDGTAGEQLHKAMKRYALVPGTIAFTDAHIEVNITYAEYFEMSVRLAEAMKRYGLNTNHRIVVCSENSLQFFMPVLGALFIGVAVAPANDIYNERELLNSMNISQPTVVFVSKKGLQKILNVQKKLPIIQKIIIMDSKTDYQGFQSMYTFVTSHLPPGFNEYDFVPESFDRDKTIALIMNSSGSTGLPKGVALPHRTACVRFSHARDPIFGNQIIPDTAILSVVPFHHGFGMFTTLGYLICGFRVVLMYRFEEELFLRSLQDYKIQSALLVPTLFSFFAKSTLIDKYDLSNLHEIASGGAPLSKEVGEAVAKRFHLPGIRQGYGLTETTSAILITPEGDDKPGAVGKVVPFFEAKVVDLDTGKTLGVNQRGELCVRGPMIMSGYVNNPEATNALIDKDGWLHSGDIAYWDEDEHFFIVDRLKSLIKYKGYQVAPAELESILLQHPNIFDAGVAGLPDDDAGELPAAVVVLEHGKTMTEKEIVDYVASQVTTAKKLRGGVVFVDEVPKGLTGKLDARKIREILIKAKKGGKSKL
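Biochemical qHTS of compounds, final roughly 60 µM downward over six points, against 10 nM purified firefly luciferase using Km concentrations of substrates (10 uM D-luciferin, 10 uM ATP) in Tris acetate pH 7.5 buffer; luminescence output.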
SMN2 splice up: SMN2 splice variant enhancement; Potency, µM (highest dose often 46.1 µM), for inactives: at the highest dose activity change, positive = activation, hits mostly activators; HEK293 SMN2-luciferase splicing reporter, luminescence, 30-36 h; 210,000 compounds, 2.8% hits; also: % of control where 0% means no effect; nearly all actives have a fitted effect of over 55% in size
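HEK293 cells carry an SMN2 minigene-luciferase reporter in which exon 7 inclusion puts luciferase in frame. Cells were seeded at 2000 cells/well, attached for 10-12 hours, then exposed to compounds for 30-36 hours at 37C before ONE-Glo luminescence.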
Rab9 promoter act: activators of Rab9 promoter. Huh7 Rab9 promoter-luciferase reporter, luminescence, 24 h. Potency, µM (series often up to 9.22 µM), inactives show at the highest dose activation, negative = inhibition, most hits filed as activators. 320,000 compounds, 2.8% hits; also: % of control where 0% means no effect; nearly all actives have a fitted effect of over 60% in size
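Measured in stably transfected Huh7 cells bearing a Rab9 promoter–luciferase construct: 24 h compound treatment at 37 °C, followed by luminescence detection.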
KinaseGlo FLuc: blocks Kinase-Glo luciferase, a counter-screen artifact. Q27757. Kinase-Glo luciferase, ATP luminescence, 8 min. Potency, µM (highest dose often 38.3 µM), without a hit: at the highest dose activity change, negative = inhibition, hits mostly inhibitors. 200,000 compounds, 0.28% hits; also: % is scaled to controls: 0 for no effect and ±100 for the full control effect; nearly all actives have a fitted effect of over 60% in size
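Recombinant Kinase-Glo luciferase, 10 uM ATP (linear range), luciferin; imidazole pH 7.2 / KCl / MgCl2 / Tween / BSA buffer; 8 min RT; luminescence.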
ELG1 genotox: inducers of genotoxicity in HEK293T ELG1-luciferase cells; HEK293T ELG1-luciferase reporter, luminescence, 16 h; Potency, µM (highest dose often 46 µM), for the others: top-dose activity change, positive = activation, most hits filed as activators; 330,000 compounds, 1.3% hits; also: % of control where 0% means no effect; nearly all actives have a fitted effect of over 60% in size
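Quantitative HTS format in 1536-well plates. HEK293T ELG1-luciferase reporter cells receive test compound and are incubated 16 hr at 37 °C, 5% CO2; ONE-Glo added, 30 min room temperature, then luminescence read.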
NPC1 prom act: activators of NPC1 promoter | Huh7 NPC1 promoter luciferase reporter, 24 h | Potency, µM (series often up to 9.22 µM), for inactives: top-dose activation, usual class: activators | 320,000 compounds, 2.4% hits | AID 485313; also: % of control where 0% means no effect; nearly all actives have a fitted effect of over 60% in size
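Readout is luciferase luminescence, reflecting NPC1 promoter activation in stably transfected Huh7 cells after 24 h compound exposure at 37 °C in reduced-serum medium with 10% FBS.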
* marks the source's active call; other numbers are inactive results; ! = not active in a repeat. Most compounds without a hit are left out; they make up all but 7.5% or so of the library. Calls follow the shape of the dose curve; as a rule, active = well fitted curve in the direction sought with a large enough effect; inconclusive = small, poorly fitted or top-dose-only effect, or another doubt; inactive = no such curve, though single readings can be large; an effect the other way counts as inactive or inconclusive. Potency is read from the fitted curve at half-maximal effect.

CC(C)C(OC(=O)c1ccccc1)c1nccc2ccccc12 (stereo unspecified) was read as FLuc counter 17µM*, Rab9 promoter act inconclusive, ELG1 genotox inconclusive and NPC1 prom act inconclusive.
COc1ccc(NC(=O)c2cccs2)cc1 was read as FLuc counter 15µM*, SMN2 splice up 18µM*, Rab9 promoter act inconclusive, KinaseGlo FLuc -27%, ELG1 genotox inconclusive and NPC1 prom act inconclusive.
`COC(=O)c1ccc(COc2ccccc2/C=C/C(=O)c2ccc(OCC(=O)O)cc2)cc1` gave FLuc counter 5.4µM*, Rab9 promoter act 3%, ELG1 genotox -5% and NPC1 prom act 0%.
N#CCCN1CCN(C(=S)c2ccc(-c3cccc(Cl)c3)o2)CC1 was read as FLuc counter 19µM*, SMN2 splice up 20%, Rab9 promoter act inconclusive, KinaseGlo FLuc -5%, ELG1 genotox inconclusive and NPC1 prom act 22%.
S=C(NCC1CCCCC1)Nc1ccc(Oc2ccccc2)cc1 was read as FLuc counter 1%, SMN2 splice up -42%, Rab9 promoter act -5%, KinaseGlo FLuc 2%, ELG1 genotox -2% and NPC1 prom act 0%.
For CC(C)Cn1c(/C=C/c2ccccc2)nc2ccccc21 the results were FLuc counter 4.8µM*, Rab9 promoter act 2.8µM*, ELG1 genotox 4% and NPC1 prom act inconclusive.
`O=C(Cc1ccc(-c2ccccc2)cc1)Nc1ccccc1` gave FLuc counter -1%, Rab9 promoter act 16%, ELG1 genotox inconclusive and NPC1 prom act 3%.
`Brc1ccc2nc(-c3cccs3)c(NCC3CCCO3)n2c1` (stereo unspecified) gave FLuc counter 12µM*, Rab9 promoter act 27%, KinaseGlo FLuc -7%, ELG1 genotox -8% and NPC1 prom act inconclusive.
`Cc1cccc(CNC(=O)Cn2ccc3cc(S(=O)(=O)N4CCC(C)CC4)ccc32)c1` gave FLuc counter 2%.
Screening COC(=O)c1sc(N/N=C/c2ccc(C(C)C)cc2)nc1C returned FLuc counter 19µM*, Rab9 promoter act inconclusive, ELG1 genotox 13% and NPC1 prom act 29%.
For CC(C)(C)C(=O)Cn1c(=O)n(CCCCCC(=O)NCc2ccccc2Cl)c(=O)c2sccc21 the results were FLuc counter -2% and SMN2 splice up -12%.
`COc1ccc(/C=C2/SC(=S)N(CCC(=O)N3CCN(C)CC3)C2=O)cc1` gave FLuc counter inconclusive, Rab9 promoter act 4%, ELG1 genotox -9% and NPC1 prom act -5%.
`Cc1ccc(NC(=O)C2CCN(c3nn4cc(-c5ccc(C)cc5)nc4s3)CC2)cc1` gave FLuc counter 32%.
`Oc1ccc(Br)cc1/C=N/n1c(COc2ccccc2)n[nH]c1=S` gave FLuc counter 3%, Rab9 promoter act -3%, ELG1 genotox 0% and NPC1 prom act -3%.
Screening CCCNc1nc(N)nc(-c2cc(Cl)ccc2OC)n1 returned FLuc counter 11%, SMN2 splice up 6%, Rab9 promoter act -4%, KinaseGlo FLuc -4%, ELG1 genotox -1% and NPC1 prom act 2%.
Screening O=C1COc2ccc(-c3csc(NCCc4ccccc4)n3)cc2N1 returned FLuc counter 27µM*, SMN2 splice up -51%, Rab9 promoter act 0%, KinaseGlo FLuc 1%, ELG1 genotox -7% and NPC1 prom act -1%.
NC(=O)c1ccccc1NC(=O)c1ccccc1Cl was read as FLuc counter -17%, Rab9 promoter act 2%, ELG1 genotox 5% and NPC1 prom act 2%.
`O=C(Cn1cnc2onc(-c3ccc(F)cc3)c2c1=O)N1CCN(c2ccc(F)cc2)CC1` gave FLuc counter 2%.
Screening COc1cccc([C@@H]2Oc3ccc(Br)cc3[C@H](O)[C@H]2O)c1 returned SMN2 splice up -19% and KinaseGlo FLuc -2%.
Screening CCOC(=O)C(C(=O)OCC)N(C#N)c1nc(OC)nc(N(C)C)n1 returned FLuc counter 3%, SMN2 splice up 3.2µM*, Rab9 promoter act -4%, KinaseGlo FLuc -2%, ELG1 genotox 0% and NPC1 prom act -2%.
For N/C(=N\OC(=O)c1ccccc1)c1ccncc1 the results were FLuc counter 19µM*, SMN2 splice up 25%, Rab9 promoter act 2.8µM*, KinaseGlo FLuc -20%, ELG1 genotox inconclusive and NPC1 prom act inconclusive.
Screening CN(C)c1ccc(NS(=O)(=O)c2cc(Cl)ccc2Cl)cc1 returned FLuc counter 19µM*, SMN2 splice up -8%, Rab9 promoter act 0%, KinaseGlo FLuc 4%, ELG1 genotox 5% and NPC1 prom act -2%.
`CSc1ccc(/C=C/C(=O)c2c(O)cc(C)oc2=O)cc1` gave FLuc counter 4.3µM*, Rab9 promoter act inconclusive, ELG1 genotox 21% and NPC1 prom act 19%.
`Cc1cc(NCCCN2CCOCC2)n2ncc(-c3ccc(Cl)cc3)c2n1` gave FLuc counter 17µM*, SMN2 splice up 24%, Rab9 promoter act inconclusive, KinaseGlo FLuc -4%, ELG1 genotox inconclusive and NPC1 prom act inconclusive.
For CCn1cnc2sc(-c3ccccc3)cc2c1=O the results were FLuc counter 6µM*, SMN2 splice up 10µM*, Rab9 promoter act 2.8µM*, KinaseGlo FLuc -4%, ELG1 genotox 3.7µM* and NPC1 prom act 1.3µM*.
Screening COc1cccc(CNC(=O)CN2C(=O)CCn3nc(-c4cn(C)c5ccccc45)cc32)c1OC returned FLuc counter 2%.
Screening COc1ccc(S(=O)(=O)N2CCN(C(=O)N3CCOCC3)C2C)cc1 (stereo unspecified) returned FLuc counter 0%, Rab9 promoter act 3%, ELG1 genotox 11% and NPC1 prom act 2%.
`COc1cccc2sc(Nc3nnc(-c4ccccc4Cl)o3)nc12` gave FLuc counter 12µM*, SMN2 splice up -23%, Rab9 promoter act -15%, KinaseGlo FLuc -1%, ELG1 genotox 11% and NPC1 prom act -15%.
For Cc1ccc(NC(=O)CCc2c(C)nc3c(-c4ccc(F)cc4)c(C)nn3c2C)cc1F the results were FLuc counter 0% and SMN2 splice up 7%.
CC(C)(C)OC(=O)N1CCC(NC(=O)c2[nH]cnc2C(=O)Nc2cccc(Cl)c2)CC1 was read as FLuc counter 1%, Rab9 promoter act -1%, ELG1 genotox -5% and NPC1 prom act -3%.
